HT1080 IDH1KD tx: toxicity to HT-1080 IDH1 knockdown cells (counter line); HT-1080 IDH1 knockdown viability, ATP luminescence, 48 h; Potency, µM (top dose mostly 46.1 µM), for inactives: at the highest dose activity, negative = toxicity, most hits filed as cytotoxic; actives 2% (n = 360,000); AID 686971;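 also: 0% = DMSO wells and -100% = cell-free medium wells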
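CellTiter-Glo luminescence after 48 h compound exposure at 37 degrees C of IDH1-knockdown HT-1080 cells in 5% FBS RPMI. %Activity scaled between DMSO wells and cell-free media wells, with curves fitted and assigned curve classes.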
HT1080NT lethal: kills 2HG-producing HT-1080-NT fibrosarcoma cells; HT-1080-NT fibrosarcoma viability, CellTiter-Glo ATP luminescence, 48 h; Potency, µM (series often up to 46.1 µM), for the others: at the highest dose activity, negative = less viability, most hits filed as cytotoxic; actives 1.6% (n = 360,000);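 also: NT is the 2HG producing partner of a matched IDH1 knockdown line; 0% = DMSO-treated cells and -100% = media-only wells without cells; nearly all actives have a fitted effect of over 55% in size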
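Compounds were tested in concentration-response format on HT-1080-NT cells for 48 hours at 37 degrees C. Cell viability came from CellTiter-Glo luminescence; curves were classified by r2, response magnitude and activity.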
KB-V1 MDR tox: kills drug-selected multidrug resistant KB-V1 cells | Potency, µM (highest dose often 46.1 µM), most hits filed as cytotoxic | KB-V1 MDR cells viability, CellTiter-Glo, 72 h | actives 3.4% (n = 400,000); also: % is scaled to controls: 0 for no effect and ±100 for the full control effect; nearly all actives have a fitted effect of over 60% in size
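qHTS viability screen in drug-selected KB-V1 MDR cells: 72 h compound treatment at 37 degrees C, ATP luminescence end point.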
SW480 rerep: DNA re-replication induction in SW480 cells; actives 1.8% (n = 340,000); Potency, µM (doses to about 46.1 µM), for inactives: top-dose re-replication activation, hits mostly activators; SW480 DNA re-replication, Hoechst DNA content imaging, 48 h; also: % of control where 0% means no effect; nearly all actives have a fitted effect of over 55% in size
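250 cells/well; 23 nL cpd via pin tool; 48 hr, 37 C, 5% CO2; Hoechst 40 min; imager read of total nuclear intensity, ex 405/em 500-530 nm.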
KB-3-1 cytotox: kills parental KB-3-1 adenocarcinoma cells | KB-3-1 viability, CellTiter-Glo ATP luminescence, 72 h | Potency, µM (series often up to 46.1 µM), actives largely listed as cytotoxic | actives 1.4% (n = 400,000) | AID 1347075; also: % is scaled to controls: 0 for no effect and ±100 for the full control effect; nearly all actives have a fitted effect of over 60% in size
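KB-3-1 parental drug-naive adenocarcinoma cells in DMEM/10% FBS, incubated 72 h at 37 C with pin-transferred compounds across a concentration series. Viability by CellTiter-Glo luminescence; concentration-response curves fitted after normalization.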
MCF10A rereplic: inducers of DNA re-replication in MCF 10A breast cells | actives 2.9% (n = 350,000) | MCF 10A DNA re-replication, Hoechst nuclear intensity, 48 h | Potency, µM (titrated, usually from 46.1 µM), without a hit: top-dose activity, positive = re-replication, usual class: activators; also: % of control where 0% means no effect; nearly all actives have a fitted effect of over 50% in size
An asterisk follows results filed as active; i = inactive; ? = inconclusive; . = not tested or not shown. Compounds with a hit are over-represented: about 8% of the library has one in this group of screens. Calls follow the shape of the dose curve; as a rule, active = well fitted curve in the direction sought with a large enough effect; inconclusive = small, poorly fitted or top-dose-only effect, or another doubt; inactive = no such curve, though single readings can be large; an effect the other way counts as inactive or inconclusive. Potency is read from the fitted curve at half-maximal effect.

SMILES	HT1080 IDH1KD tx	HT1080NT lethal	KB-V1 MDR tox	SW480 rerep	KB-3-1 cytotox	MCF10A rereplic
C=CCn1c(N)c(C(=O)NCC2CCCO2)c2nc3ccccc3nc21 (configuration not stated)	-23.2%	?	?	9.2µM*	i	-7.2%
COc1cccc(NC(=O)C2C3CCC4C(CCC32)C4(Cl)Cl)c1 (configuration not stated)	-10.5%	2.6%	11.6µM*	-116.4%	i	3.6%
CCOC(=O)C1=CCC(c2cccc(Cl)c2)N(S(=O)(=O)c2ccc(C)cc2)C1 (configuration not stated)	?	-18.0%	?	.	i	.
CCCc1cc(=O)oc2c(C)c3occ(C)c3cc12	-4.3%	1.0%	?	3.9%	i	?
CCCCc1c(-c2ccc(F)cc2)ncn1CCc1ccccc1OC	?	?	11.6µM*	.	?	.
CC(=O)c1c(C)[nH]c(C(=O)NCc2ccccc2F)c1C	6.3%	10.2%	i	-5.1%	i	-3.8%
N#CC1CC(c2ccccc2)Nc2cc(Cl)ccc2N1 (configuration not stated)	?	?	i	13µM*	?	?
O=C(CSc1nnc(-c2ccccc2Br)o1)Nc1cccc2ccccc12	4.4%	4.0%	i	-6.6%	i	-0.7%
CCOC(=O)COc1ccc(Br)cc1/C=C\c1[nH]c(=O)[nH]c(=O)c1[N+](=O)[O-]	-10.6%	-2.7%	i	?	i	8.2µM*
COc1ccc(N(C(=O)c2cccc(C)c2)S(=O)(=O)c2ccc3c(c2)n(C)c(=O)n3C)cc1	.	.	i	.	i	.
CC(=O)C1=CCC(c2cccc(Cl)c2)N(S(=O)(=O)c2ccc(C)cc2)C1 (configuration not stated)	14.6µM*	?	i	.	i	.
CCc1cc(C(=O)Nc2cc(S(=O)(=O)N(C)C)ccc2C)sc1C	-12.6%	-7.4%	9.2µM*	16.7%	i	17.4%
O=C(CCN1C(=O)/C(=C/c2ccccc2Cl)SC1=S)NCCCN1CCOCC1	-9.2%	3.4%	i	?	14.6µM*	-3.9%
COc1ccc(NC(=O)CN2CCN(CC(=O)Nc3ccccc3Cl)CC2)cc1	1.1%	-3.6%	i	-1.3%	i	0.4%
COc1ccc(C)c2sc(N(CCN(C)C)C(=O)c3ccc(S(=O)(=O)N(C)c4ccccc4)cc3)nc12	7.7%	0.5%	i	.	i	.
CCOC(=O)c1cc2c(nc1C)-c1cc(Cl)cc(Cl)c1OC2O (configuration not stated)	-16.2%	-25.6%	i	?	i	18.4µM*
CN(C)C(=O)CSc1nnc([C@H](Cc2c[nH]c3ccccc23)NC(=O)OC(C)(C)C)o1	10.2%	-3.0%	13µM*	-5.9%	i	-4.9%
COc1cccc(C(=O)N2c3cc(C)ccc3OCC2C(C)(C)C)c1 (configuration not stated)	16.3%	?	i	-2.4%	i	2.4%
CCn1cc(C(=O)OCC(=O)c2cc(C)n(-c3ccc(OC(F)F)cc3)c2C)c(=O)c2ccc(C)nc21	11.9%	-8.5%	23.1µM*	?	i	13µM*
CCCn1c(=O)c(C(=O)Nc2ccccc2C(=O)OCC)c(O)c2ccccc21	1.8%	17.6%	?	?	?	11.2µM*
O=C(CCCN1C(=O)/C(=C/c2ccccc2Cl)SC1=S)NNC(=O)c1ccccc1Cl	?	?	i	-5.6%	?	?
O=C(c1ccccc1)c1ccc(N2CCOCC2)cc1	18.8%	17.4%	i	-4.4%	i	2.9%
N#Cc1ccccc1Cn1cc(/C=C/[N+](=O)[O-])c2ccccc21	23.1µM*	23.1µM*	?	?	?	4.11µM*
CC1(N2CCCCC2)C(=O)c2ccccc2C1=O	-9.9%	-16.3%	i	-13.3%	i	?
Clc1ccc(-c2cn3c(n2)CCC3)cc1	-6.9%	-1.5%	?	-6.1%	?	5.2%
SMILES	HT1080 IDH1KD tx	HT1080NT lethal	KB-V1 MDR tox	SW480 rerep	KB-3-1 cytotox	MCF10A rereplic
O=C(Nc1cccnc1)c1cc(-c2cccnc2)nc2ccc(Br)cc12	-1.3%	-1.5%	i	1.4%	i	-21.7%
O=C(CSc1ccc2c(c1)OCCO2)NCCc1ccc(Cl)cc1Cl	-2.1%	-0.4%	18.4µM*	-44.6%	i	16.9%
COc1ccc2nc(NC(=O)Nc3ccccc3OC)sc2c1	?	?	4.61µM*	2.91µM*	5.17µM*	?
CCCc1cc2c(cc1NC(=O)Cc1ccccc1)OCO2	-3.5%	-1.7%	i	1.2%	i	?
COc1cccc(-c2cc(=O)c3cc(NC(=O)c4ccc(Cl)cc4)ccc3[nH]2)c1	-0.5%	-5.5%	i	?	1.3µM*	?
O=C(COc1ccccc1)N1CCN(S(=O)(=O)c2ccc(Br)cc2)CC1	1.1%	5.3%	i	-6.7%	i	1.5%
Cc1ccc(OCC(O)CNCc2ccccc2)cc1C (configuration not stated)	-12.2%	-3.0%	i	19.4%	i	15.5%
CCOC(=O)COc1ccc(Br)cc1/C=C/c1[nH]c(=O)[nH]c(=O)c1[N+](=O)[O-]	?	18.4µM*	i	?	i	?
CCSc1ccc2c(c1)N(CCCN1CCN(C)CC1)c1ccccc1S2	?	18.4µM*	i	-10.1%	i	?
CCOC(=O)c1ccc(-n2cccc2/C=C2\NC(=O)NC2=O)cc1	.	.	7.31µM*	18.4µM*	5.8µM*	7.31µM*
COc1ccc(OC)c(Nc2cc(C)nc3nc(C)nn23)c1	-20.9%	-10.5%	20.6µM*	?	7.31µM*	?
COc1cccc2sc(NC(=O)c3ccc(Br)s3)nc12	?	?	i	-10.4%	i	22.6%
O=C(c1ccc2c(c1)N(Cc1ccc(Cl)cc1)C(=O)c1ccccc1S2(=O)=O)N1CCN(c2ccccn2)CC1	.	.	i	.	?	.
CC(=O)Nc1cccc(NC(=O)c2cc(-c3cccnc3)nc3ccc(Cl)cc23)c1	?	?	i	-0.7%	i	?
Cc1cccc(NC(=O)CSc2cc(C)c3ccccc3n2)c1	.	.	?	.	i	.
CCOC(=O)C[C@H]1c2ccccc2S(=O)(=O)N1Cc1cc(OC)c(OC)c(OC)c1	-1.8%	-2.5%	?	-5.8%	i	-1.4%
C#CCSc1nc(Cc2ccc(Cl)cc2)nc2ccccc12	-1.9%	7.5%	16.4µM*	0.9%	i	?
